Source: ChEMBL document CHEMBL3988442, “University of Dundee, Small-Polar-MMV Screening Library” (2021)
The whole screen tested about 48,000 compounds, of which about 13,000 (27%) showed an effect of 50% or more. Some of the results follow.

tested on: Wolbachia pipientis; experiment: Anti-Wolbachia Cell-Based Screen; format: functional; set-up: scale not given: in the data most compounds retested in dose-response had high values; conditions: 5 µM

| SMILES | Percent Effect |
| --- | --- |
| CN1CCN(c2ncccn2)CC12CCC(=O)N(CC1CC1)CC2 (stereo unspecified) | -4.361% |
| CN1CCC2(CC1)C(=O)N(C)c1ccc(F)cc12.Cl | -19.58% |
| O=C(c1ccnc(-n2cnnc2)c1)N1CCCC2(CCNC2)C1 (stereo unspecified) | -10.09% |
| CC(=O)N1CCC2(CN(CC3CCCC3)C2)C1.O=C(O)C(F)(F)F | -16.93% |
| c1ccc(CN2CCN3C[C@H](Oc4cccnc4)C[C@H]3C2)nc1 | -1.108% |
| COCCNC1(c2ccc(Cl)cc2)CCOCC1 | 5.533% |
| CCc1ccc2ncn(Cc3ncc[nH]3)c(=O)c2c1 | 108.2% |
| O=C(O)C(F)(F)F.O=C(O)C(F)(F)F.O=C([C@H]1CN(Cc2cccnc2)C[C@H]2OCC[C@@H]12)N1CCCO1 | -1.635% |
| CCc1cnc(N2CC3(CCN(Cc4ccsc4)C3)C2)nc1.O=C(O)C(F)(F)F | 18.1% |
| Cc1n[nH]c2c1C(c1cnn(C)c1)SCC(=O)N2 (stereo unspecified) | 12.5% |
| c1cnc(N2CCCC3(CCN(Cc4cccs4)C3)C2)nc1 (stereo unspecified) | 109.3% |
| CC(c1ccccc1F)N1CCN(C(=O)Cc2ccncc2)CC1 (stereo unspecified) | -4.813% |
| O=C(O)C(F)(F)F.O=C(O)C(F)(F)F.c1ccc(O[C@@H]2CC[C@H]3[C@H]2OCCN3CC2CCOCC2)nc1 | -13.85% |
| CCN1CCC2(CCC1=O)CN(c1nccc(N)n1)CCN2C (stereo unspecified) | -7.397% |
| COc1cc(N2CCC[C@]3(C(=O)O)CN(C(C)C)C[C@@H]3C2)ncn1.O=C(O)C(F)(F)F | 8.121% |
| COCC1CC2(CCN(CC3CC3)CC2)CN1Cc1ccccn1.O=C(O)C(F)(F)F.O=C(O)C(F)(F)F (stereo unspecified) | 83.44% |
| Cc1noc(C)c1CN1C[C@@H](OCC(=O)N(C)C)[C@H]2OCCC[C@H]21 | -2.894% |
| Cc1ccc(C(=O)N2C[C@H]3CN(Cc4csc(C)n4)C[C@H]3C2)cn1 | 93.97% |
| Cc1ccc(C(=O)N2CC[C@H]3[C@H]2CCN3CC2CCOCC2)cn1 | 4.595% |
| O=C(O)C(F)(F)F.O=C(O)C(F)(F)F.O=C1[C@H]2CN(C3CCOCC3)C[C@H]2CN1Cc1ccncc1 | -10.38% |
| COCC(=O)N1CC[C@H]2[C@H]1CCN2CC(C)C | -1.269% |
| O=C(CC1CCCC1)N1C[C@@H]2C[C@H]1CN2 | -37.69% |
| OCCCN(CCc1cccc(F)c1)C1CC1 | 110% |

| SMILES | Percent Effect |
| --- | --- |
| c1ccc(CCN2C[C@@H]3OCCN(c4ncccn4)[C@@H]3C2)cc1 | 21.57% |
| O=C(NC[C@]12COC[C@H]1CN(Cc1ccncc1)C2)c1ccno1.O=C(O)C(F)(F)F.O=C(O)C(F)(F)F | -6.901% |
| CC(C)CNC(=O)N1C[C@@H]2CCCN[C@@H]2C1 | -10.44% |
| Cc1ncc2c(c1CNC(=O)C1(C)CC1)CCNC2 | -5.654% |
| CC(C)(C)n1cc(C2=CCN(CCc3ccccn3)CC2)cn1 | 15.47% |
| CN(C)C(=O)[C@H]1C[C@H]2OCC[C@H]2N(Cc2ccccn2)C1 | -23.53% |
| Cn1ncc2c(N3CCCC4(CCNC4)C3)nc(C(C)(C)C)nc21 (stereo unspecified) | 8.536% |
| CCN(C)c1ncc2c(c1C(=O)O)CCN(C1CCOC1)C2.O=C(O)C(F)(F)F.O=C(O)C(F)(F)F (stereo unspecified) | -4.446% |
| O=C(O)C(F)(F)F.O=C(O)C(F)(F)F.O=C1N(c2cccnc2)CCC12CCCN(Cc1ccco1)C2 (stereo unspecified) | 8.384% |
| CN(Cc1ccccc1)c1ncccc1CNC1CN2CCC1CC2 (stereo unspecified) | -8.195% |
| CC[C@@H]1N(Cc2ccccn2)CCC[C@]12CCC(=O)N2CCOC | 95.06% |
| Cc1noc(C)c1CN1CC[C@H]2[C@H]1CCN2CC1CCOCC1.O=C(O)C(F)(F)F.O=C(O)C(F)(F)F | 115.6% |
| CNS(=O)(=O)CC(=O)NC(C)Cc1ccc(Br)cc1 (stereo unspecified) | -6.603% |
| O=C(N1CCCO1)[C@]12COC[C@H]1CN(Cc1cccnc1)C2.O=C(O)C(F)(F)F.O=C(O)C(F)(F)F | 2.039% |
| CC(Cn1cncn1)NCc1n[nH]c2c1CCCCC2 (stereo unspecified) | -17.11% |
| Cc1ncc2c(c1CNC(=O)C1(C)CCCCO1)CCNC2 (stereo unspecified) | 13.24% |
| COc1ccc(Cl)cc1CC(=O)N1CCN(CC(C)(C)O)CC1 | 104.9% |
| O=C(O)CC(O)(CC(=O)O)C(=O)O.O[C@@]1(c2ccccn2)CC[C@H]2CN(Cc3ccccn3)C[C@H]21 | 115.3% |
| CCS(=O)(=O)c1nnc([C@@H](N)Cc2ccccc2)o1 | 144% |
| O=C(O)C(F)(F)F.O=C(O)C(F)(F)F.O=C(O)C(F)(F)F.c1cnc(NC[C@H]2OC[C@@H]3CCN(Cc4cccnc4)C[C@@H]32)nc1 | 106.3% |
| O=C(N1CCOCC1)[C@@]12CCO[C@@H]1CCN(Cc1ccncc1)C2.O=C(O)C(F)(F)F.O=C(O)C(F)(F)F | 97.63% |
| CN(C)CCNC(=O)[C@H]1C[C@H]2CN(c3ncccn3)C[C@H]2N1C.O=C(O)C(F)(F)F.O=C(O)C(F)(F)F.O=C(O)C(F)(F)F | -2.268% |
| O=C(Cc1ccc(O)c(Cl)c1)N1CCN(CC2CC2)[C@@H]2CS(=O)(=O)C[C@@H]21 | 2.879% |

| SMILES | Percent Effect |
| --- | --- |
| CN1CCN([C@H]2COC[C@@H]3CN(Cc4cccnc4)C[C@@H]32)CC1 | 3.012% |
| CC(Cc1c(F)cccc1F)NC(=O)Nc1cnn(CC(N)=O)c1 (stereo unspecified) | 0.8263% |
| COCCN1CCO[C@H]2[C@H](OCc3cccc(C)n3)CC[C@@H]21 | 8.918% |
| CN(C)CCN1CCN(Cc2cccs2)Cc2cccnc21.O=C(O)C(F)(F)F.O=C(O)C(F)(F)F.O=C(O)C(F)(F)F | 92.36% |
| CCCN1CCN(C(=O)c2cnc(C)nc2)[C@H]2CS(=O)(=O)C[C@H]21 | -7.853% |
| CNC(=O)[C@H]1C[C@H]2OCC[C@H]2N(CC2CC2)C1.O=C(O)C(F)(F)F | -3.474% |
| O=C1CO[C@H]2CN(C3CCOCC3)C[C@H]2N1Cc1ccncc1 | -21.59% |
| Cc1cccc(CC(=O)N2CCCC(N(C)CCCN(C)C)C2)c1 (stereo unspecified) | 81.85% |
| CCOCC(O)CN1CCN(C(=O)Cc2ccccc2Cl)CC1 (stereo unspecified) | -8.97% |
| Cc1cccc(CN2C[C@@H]3OCCN(C)[C@@H]3C2)n1 | 7.406% |
| Cc1cccc(CN2C(=O)CC[C@H]3[C@@H]2CCN3CC(=O)N(C)C)n1.O=C(O)C(F)(F)F.O=C(O)C(F)(F)F | 6.381% |
| Cc1noc(C)c1CN1C[C@H](OCC2CC2)[C@H]2COC[C@H]21.O=C(O)C(F)(F)F | -11.17% |
| CCCN1CC2(CCN(c3ncc(F)cn3)CC2)CC1C(=O)O (stereo unspecified) | 2.005% |
| Fc1ccc(CN2CCO[C@H]3[C@H](Oc4ccccn4)CC[C@@H]32)cc1.O=C(O)C(F)(F)F.O=C(O)C(F)(F)F | -5.975% |
| O=C(O)C(F)(F)F.O=C(O)C(F)(F)F.c1ccc(CN2CC[C@H]3CO[C@H](CNc4ncccn4)[C@H]3C2)cc1 | 109.8% |
| COCC1CC2(CCN(Cc3ccccn3)CC2)CN1C(C)C (stereo unspecified) | -12.67% |
| Cn1nc(-c2cccs2)cc1[C@H]1CN2CC[C@H]1C[C@@H]2CNS(C)(=O)=O | -2.456% |
| CNc1cc(C2CCCNC2)nc(C)n1.Cl.Cl (stereo unspecified) | 69.51% |
| Cc1nc(CC(=O)N2CCN(Cc3ccc(C#N)cc3)CC2)cs1 | -1.564% |
| Cn1cc(CN2C[C@H]3CN(c4cncnc4)C(=O)[C@H]3C2)cn1.O=C(O)C(F)(F)F | -0.6359% |
| COCCN1C(=O)CC[C@@H]2[C@@H]1CCN2Cc1c(C)noc1C.O=C(O)C(F)(F)F | 103.6% |
| Fc1cnc(N2CCN3C[C@H](Oc4cncnc4)C[C@H]3C2)nc1.O=C(O)C(F)(F)F.O=C(O)C(F)(F)F | 110.2% |
| CCc1noc(CC)c1CC(=O)N1CCN(C(C#N)C(C)C)CC1 (stereo unspecified) | -3.422% |

| SMILES | Percent Effect |
| --- | --- |
| COCCN(CCOC)C(=O)c1cn(C(C)(C)C)c2ncccc12 | 135.3% |
| CC(C)COc1ccc(C2SCC(=O)Nc3c2c(=O)[nH]n3C(C)C)cc1 (stereo unspecified) | 105.8% |
| Fc1ccccc1CO[C@@H]1C[C@H]2CN(c3ncccn3)CCN2C1.O=C(O)C(F)(F)F | -0.171% |
| COc1cccc(C2SCC(=O)Nc3ccsc32)c1 (stereo unspecified) | -17.04% |
| Cc1ccc(CC(=O)N2CCN(C(C)c3ccccc3F)CC2)cn1 (stereo unspecified) | 7.645% |
| CC(C)(C)n1cc(C(=O)NCCN2CCOCC2)c2cccnc21 | 135% |
| CN(C)C(=O)CN1CCN(C(=O)Cc2csc(-c3ncccn3)n2)CC1 | -5.623% |
| Cc1csc(CN2CCC[C@]3(C[C@H](Oc4ccccn4)CO3)C2)n1.O=C(O)C(F)(F)F.O=C(O)C(F)(F)F | -0.2968% |
| Cc1nc(CC(=O)N2CCCC(N(C)Cc3ccccc3)C2)cs1 (stereo unspecified) | 124% |
| Cc1noc(C)c1CN1C[C@@H]2CN(C(=O)c3cscn3)C[C@@H]2C1 | -4.527% |
| Cc1cccc(CN2C(=O)C[C@@H]3[C@@H]2CCN3Cc2ccsc2)n1.O=C(O)C(F)(F)F.O=C(O)C(F)(F)F | 96.12% |
| O=C(c1ccco1)N1CCN2C[C@H](Oc3cncnc3)C[C@H]2C1 | 1.787% |
| CC(Cn1cncn1)NCc1ccc2nonc2c1 (stereo unspecified) | -26.41% |
| COc1cc(C2SCC(=O)Nc3ccsc32)cc(OC)c1OC (stereo unspecified) | -0.744% |
| Cc1ncsc1CN1C[C@@H](OCc2ccccn2)[C@H]2OCCC[C@H]21.O=C(O)C(F)(F)F.O=C(O)C(F)(F)F.O=C(O)C(F)(F)F | -3.232% |
| O=S(=O)(C1CC1)N1CCC2(CCCN(Cc3ccccn3)C2)CC1 | 112.9% |
| Fc1cnc(N2CCC3(CC2)CN(Cc2cccs2)CCO3)nc1.O=C(O)C(F)(F)F.O=C(O)C(F)(F)F | 98.63% |
| CC(C)NC(=O)N1CCOC2(CCCNC2)C1 (stereo unspecified) | -11.25% |
| Cn1nc(CN2CCCCC(N)C2)c2c(Cl)cccc21 (stereo unspecified) | -4.304% |
| CC(=O)N1CC2(CCNCC2)c2cc(Cl)ccc21.Cl | 94.12% |
| CC(C)N1[C@H](CN(C)C)C[C@@H]2CN(c3ncc(F)cn3)CC[C@@H]21.O=C(O)C(F)(F)F.O=C(O)C(F)(F)F.O=C(O)C(F)(F)F | 3.695% |
| COCc1cn(C[C@H]2CC3CCN2C[C@@H]3C(=O)Nc2ccccc2)nn1 (stereo partly specified) | -0.5907% |
